This passage reports growth results from PubChem BioAssay (NCI).

The panel holds about 83,000 compounds, 20% with a hit somewhere; the sample as a whole holds those more often.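 Note: values are percent growth. 100 is the growth of untreated cells, values between 100 and 0 indicate rising inhibition; between -100 and 0 indicates cell death.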 Calls of active or inactive are those of the source. How the source made its calls: active means growth percent below 10; inactive means the rest.

This assay concerns MDA-MB-468 breast. Briefly: NCI-60 one-dose screen, 48 h (100 = growth as untreated, 0 = no growth, -100 = all killed). Conditions: 10 µM unless noted.
For `CCCCn1c(=O)[nH]c2c(c1=O)C(c1ccc(Cl)cc1)c1c([nH]c(=O)n(CCCC)c1=O)N2`, the growth is 108% (inactive). Then `CCOC(=O)Nc1cc(-c2ccc(C)c(NS(C)(=O)=O)c2)nn2c(C)nnc12`, with -26% (active). To `CCCCCCCCCCCCC1CCC(=O)O1` (stereo not given) belongs 105% (inactive); to `COc1cccc(C(=O)NCCNc2cc(-c3cn(-c4ccccc4)nc3-c3cccc(OC)c3)ccn2)c1`, 48.9% (inactive); to `COc1cc2nc(-c3ccc(C(F)(F)F)cc3)cc(OCCCN3CCC(O)CC3)c2cc1OC`, 44% (inactive).

As to `COC(=O)/C=C1\SC(=Nc2cccc(OC)c2)N(CCc2c[nH]c3ccccc23)C1=O`, the growth was 64% (inactive). Then `CCOC(=O)c1c(C)oc2ncnc(N3CCN(C(=O)COc4ccc(C(C)(C)C)cc4)CC3)c12`, with 60.9% (inactive). In the case of `COc1ccc(-c2c(C(N)=O)c(N)n(Cc3nc4ccccc4[nH]3)c(=O)c2C#N)c(OC)c1`, the growth is 99.2% (inactive). Then `CCC(=O)OC1=CN2C(=NC(c3ccc(N)cc3)=CC2c2cc(OC)c(OC)c(OC)c2)S1` (stereo not given), with 25.5% (inactive). To `Clc1ccc(N/N=C(/c2ccccc2)c2ccccn2)nc1` belongs 4.13% (active); to `COc1ccc(-c2cc(C(=O)N3N=C(c4ccc(N)cc4)CC3c3ccc(Cl)cc3)c3cc(OC)ccc3n2)cc1` (stereo not given), 95.8% (inactive). Then `CC(C)N=C1CCCC1C(=S)SSC(=S)C1CCCC1=NC(C)C` (stereo not given), with 63.6% (inactive); and `COc1ccc(C(=O)N2NC(=O)/C(=C/c3ccccc3F)N=C2c2ccccc2)cc1`, with 105% (inactive); and `NC(N)=N/N=C/c1ccc(-c2ccc(-c3ccc(Cl)cn3)s2)cc1`, with 94.4% (inactive).

For the molecule `Fc1ccc2c(CN3CCO[C@H](COc4cccc(Cl)c4)C3)c[nH]c2c1`, the growth is -38.7% (active). For `C1=CC(c2nn3c(-c4ccccc4)nnc3s2)=Cc2ccccc2O1`, the growth was 44.9% (inactive). Then `OCc1cccnc1`, with 102% (inactive); and `CCOc1cc(C2C(Cl)C(=O)N2n2cnnc2)ccc1O` (stereo not given), with 111% (inactive).

Turning to `CC(=O)[C@@H]1CCC=C2CC[C@]3(C)[C@@H](CC[C@@H]4[C@@]5(C)CCCNC(C)(C)[C@@H]5CC[C@]43C)[C@H]21`, the growth was -77.9% (active). Then `O=C(O)c1cn(C2CC2)c2cc(N3CCN(C(=O)Nc4nc(-c5ccccc5)cs4)CC3)c(F)cc2c1=O`, with 27.1% (inactive); and `COc1ccc(C(O)(c2ccccc2)C(C(=O)O)c2ccccc2)cc1` (stereo not given), with 110% (inactive). Then `CCOC(=O)Nc1ccc2nc(-c3cscn3)[nH]c2c1`, with -2.03% (active); and `CC[C@@](C)(NC(=O)C(C)(C)NC(=O)[C@@H](NC(=O)[C@@H]1CCCN1C(=O)C(C)(C)NC(=O)[C@H](CC(C)C)NC(=O)CNC(=O)C(C)(C)NC(=O)[C@@H](NC(=O)C(C)(C)NC(=O)[C@H](CCC(N)=O)NC(=O)[C@H](C)NC(=O)C(C)(C)NC(=O)[C@H](C)NC(=O)C(C)(C)NC(=O)[C@H](C)NC(=O)C(C)(C)NC(C)=O)C(C)C)C(C)C)C(=O)N[C@@H](CCC(N)=O)C(=O)N[C@@H](CCC(N)=O)C(=O)N[C@H](CO)CC1CCCCC1`, with -10.9% [5 µM] (active). To `O=c1c2cc(-c3ccc(F)cc3F)ccc2n(Nc2ccccc2)c(=O)n1-c1cccc(C(F)(F)F)c1` belongs -10.4% (active); to `CCc1nc(N)nc(N)c1C#CC(C)c1cc(-c2ccnc(C)c2)c2oc(C)nc2c1` (stereo not given), -20.6% (active). Consider `Cc1ccc(Cl)cc1N1C(=O)CC(Sc2ccccc2N)C1=O` (stereo not given), for which the growth was 108% (inactive). To `NC(=O)NC(=O)/C=C/C(=O)OCCCl` belongs 88.5% (inactive); to `COc1ccc(-c2nn(-c3ccc(NC(=O)c4cc(Cl)cc(Cl)c4)cc3)cc2-c2ccncc2)cc1Cl`, 70.1% (inactive); to `COc1ccc(/C(=C\c2ccc3c(c2)OCO3)C(=O)Nc2nc3ccc(F)cc3s2)cc1OC`, 115% (inactive). As to `N#C/C(C(=O)c1ccccc1)=C1/C(=O)Nc2ccc(F)cc21`, the growth is 106% (inactive). To `Cc1cc(C)c([I+]c2c(C)cc(C)cc2C)c(C)c1` belongs -41.9% (active). Then `COc1ccc(-c2ccc(-c3ccc(C(=N)N)cn3)o2)cc1`, with 48.7% (inactive). Then `O=C1c2ccc3c4c(ccc(c24)C(=O)N1CCNCc1ccccc1)C(=O)N(CCNCc1ccccc1)C3=O`, with -62.9% (active); and `C#CCOc1cc(/C=N/Nc2nc(-c3ccc(OC)cc3)cs2)ccc1O`, with 43% (inactive); and `COc1cc(-c2nnc(-c3c(-c4ccc(F)cc4)nc4ccccn34)o2)cc(OC)c1OC`, with 99.4% (inactive).
